# Target: T1, Methionyl-tRNA synthetase, putative (Leishmania donovani (strain BPK282A1)) (UniProt E9BF75)
# T1 sequence (whole entry): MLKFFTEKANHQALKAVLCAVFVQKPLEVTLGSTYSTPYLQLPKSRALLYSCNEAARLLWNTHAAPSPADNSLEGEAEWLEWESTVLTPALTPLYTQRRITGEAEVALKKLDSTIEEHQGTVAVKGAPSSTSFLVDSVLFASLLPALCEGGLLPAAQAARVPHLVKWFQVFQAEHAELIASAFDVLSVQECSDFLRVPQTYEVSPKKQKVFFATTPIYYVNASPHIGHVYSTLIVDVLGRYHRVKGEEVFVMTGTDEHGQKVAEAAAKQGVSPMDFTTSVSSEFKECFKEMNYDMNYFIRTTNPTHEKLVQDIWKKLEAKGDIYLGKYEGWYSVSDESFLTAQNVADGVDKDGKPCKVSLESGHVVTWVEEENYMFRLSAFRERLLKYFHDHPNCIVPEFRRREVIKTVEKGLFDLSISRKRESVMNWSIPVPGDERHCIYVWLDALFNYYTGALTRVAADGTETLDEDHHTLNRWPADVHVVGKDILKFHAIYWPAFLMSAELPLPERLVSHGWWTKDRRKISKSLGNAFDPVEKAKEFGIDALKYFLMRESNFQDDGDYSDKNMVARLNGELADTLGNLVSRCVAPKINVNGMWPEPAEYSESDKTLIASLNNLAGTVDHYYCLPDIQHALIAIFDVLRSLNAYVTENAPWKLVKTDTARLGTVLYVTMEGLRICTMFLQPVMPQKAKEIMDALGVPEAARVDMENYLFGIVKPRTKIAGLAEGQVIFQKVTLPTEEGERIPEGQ
# Assay: Leishmania donovani Methionine tRNA synthetase (LdMetRS):v7. Dose response assay
# Type: functional
# Parameters: conc 80 nM, time 150 minutes
smiles,measurement,setting,value
CCc1nc(NCCCC(=O)O)c2c3c(sc2n1)CCC3,PXC50,MAX_EFFECT 7.808564232,< 4
same,PXC50,MAX_EFFECT 8.905852417,< 4
O=C(CC1CCCCC1)N1CCC(c2ncc3c(n2)CCNC3)CC1,PXC50,MAX_EFFECT 14.51247166,< 4
same,PXC50,MAX_EFFECT 29.90654206,< 4
Cc1nc(N2CCC3(CC2)OCCO3)c2c(-c3cccs3)csc2n1,PXC50,MAX_EFFECT 10.43256997,< 4
same,PXC50,MAX_EFFECT 13.35012594,< 4
CC(=O)N1CCN(c2nc(C(F)(F)F)nc3sc(C)c(C)c23)CC1,PXC50,MAX_EFFECT 7.310704961,< 4
same,PXC50,MAX_EFFECT 8.093994778,< 4
O=C(O)C1CCCN1c1nc(C2CC2)cc(C(F)(F)F)n1 (stereo not drawn),PXC50,MAX_EFFECT 5.221932115,< 4
same,PXC50,MAX_EFFECT 7.049608355,< 4
CN(CC1CC1)c1ccc2ccc(C(=O)NC3CCCCC3)cn12,PXC50,"BOTTOM 1.124026448, HILLSLOPE 1.465093934, MAX_EFFECT 59.86394558, TOP 70.1166241",4.49
same,PXC50,"BOTTOM 5.503846383, HILLSLOPE 1.186903167, MAX_EFFECT 58.31775701, TOP 100.0",4.05
CN(c1ncnc2c1cnn2C)C1CCCN(c2cccnn2)C1 (stereo not drawn),PXC50,MAX_EFFECT 40.92592593,< 4
same,PXC50,MAX_EFFECT 46.94835681,< 4
CN(C)C(=O)N1CCN(c2ccc3ccc(C(=O)NC4CC4)cn23)CC1,PXC50,"BOTTOM 3.433705082, HILLSLOPE 1.394575879, MAX_EFFECT 54.57943925, TOP 100.0",4.05
same,PXC50,MAX_EFFECT 48.07256236,< 4
COc1ccccc1C1(CNc2nnc(C)c(C)c2C#N)CCOCC1,PXC50,MAX_EFFECT 9.85915493,< 4
same,PXC50,MAX_EFFECT 18.33333333,< 4
CC(C)C[C@H](N)COc1ccc(OC(F)(F)F)c(F)c1,PXC50,MAX_EFFECT 10.87420043,< 4
same,PXC50,MAX_EFFECT 10.97308489,< 4
Oc1c(Cl)cc(Cl)cc1CNc1nccs1,PXC50,MAX_EFFECT 15.39923954,< 3
same,PXC50,MAX_EFFECT 20.51835853,< 3
CS(=O)(=O)N1CCN(c2ccc3ccc(C(=O)NC4CCCC4)nn23)CC1,PXC50,MAX_EFFECT 4.387568556,< 4
same,PXC50,MAX_EFFECT 8.612440191,< 4
CC(C)C[C@H](N)COc1ccc(Cl)cc1C(=O)c1ccccc1,PXC50,MAX_EFFECT 7.036247335,< 4
same,PXC50,MAX_EFFECT 9.316770186,< 4
CCCC(=O)N1CCC(c2ncc3c(n2)CCNC3)CC1,PXC50,MAX_EFFECT 6.802721088,< 4
same,PXC50,MAX_EFFECT 13.45794393,< 4
Cc1nc(N2CCC(N)C2)c2ccsc2n1 (stereo not drawn),PXC50,MAX_EFFECT 4.663212435,< 4
same,PXC50,MAX_EFFECT 6.914893617,< 4
COCCN(Cc1sccc1C)c1nc(C)nc2sccc12,PXC50,MAX_EFFECT 12.79373368,< 4
same,PXC50,MAX_EFFECT 17.23237598,< 4
COCc1nc(N(C)CC(=O)N(C)C)c2c(-c3ccccc3)csc2n1,PXC50,MAX_EFFECT 3.778337531,< 4
same,PXC50,MAX_EFFECT 3.816793893,< 4
Cc1sc2nc(-c3cccs3)nc(N(C)CC(=O)NC3CC3)c2c1C,PXC50,MAX_EFFECT 6.361323155,< 4
same,PXC50,MAX_EFFECT 7.808564232,< 4
CNS(=O)(=O)c1cc(C(C)C)c(Br)cc1C(C)C,PXC50,MAX_EFFECT 9.649122807,< 4
same,PXC50,MAX_EFFECT 14.58333333,< 4
COc1ccc(-c2cc(C(F)(F)F)nc(N3CCCCC3)n2)cc1OC,PXC50,MAX_EFFECT 2.702702703,< 4
same,PXC50,MAX_EFFECT 3.015075377,< 4
O=C1CN(c2nc(-c3cccnc3)nc3sc4c(c23)CCCC4)CCN1,PXC50,MAX_EFFECT 24.0,< 4
same,PXC50,MAX_EFFECT 26.98412698,< 4
Cc1nc(NCCCS(N)(=O)=O)c2c3c(sc2n1)CCC3,PXC50,MAX_EFFECT 5.319148936,< 4
same,PXC50,MAX_EFFECT 8.29015544,< 4
COCCNc1nc(N2CCCC2)nc2sc3c(c12)CCCC3,PXC50,MAX_EFFECT 20.83333333,< 4
same,PXC50,MAX_EFFECT 36.40350877,< 4
O=C(c1cnccn1)N1CCC(F)(F)C2(CCN(c3ccccn3)C2)C1 (stereo not drawn),PXC50,MAX_EFFECT 7.962962963,< 4
same,PXC50,MAX_EFFECT 7.981220657,< 4
CCn1cc(-c2cc(C(F)(F)F)nc(NC3CCCC3)n2)c(C)n1,PXC50,MAX_EFFECT 6.788511749,< 4
same,PXC50,MAX_EFFECT 7.571801567,< 4
Nc1cc(C(=O)O)c(Cl)cc1Cl,PXC50,MAX_EFFECT 6.695464363,< 3
same,PXC50,MAX_EFFECT 9.69581749,< 3
CCNc1nc(CC)nc2sc(CC)cc12,PXC50,MAX_EFFECT 7.537688442,< 4
same,PXC50,MAX_EFFECT 11.05651106,< 4
CN(C)C(=O)c1ccc2ccc(N3CCN(CC4CC4)CC3)n2c1,PXC50,MAX_EFFECT 43.08390023,< 4
same,PXC50,MAX_EFFECT 51.58878505,< 4
CS(=O)(=O)N1CCN(c2ccc3ccc(C(=O)NCCN4CCS(=O)(=O)CC4)cn23)CC1,PXC50,"BOTTOM 1.003127248, HILLSLOPE 2.200420441, MAX_EFFECT 73.49177331, TOP 74.60069177",4.88
same,PXC50,"BOTTOM 1.050104582, HILLSLOPE 2.645513549, MAX_EFFECT 70.81339713, TOP 67.22785398",4.94
CCc1nc(N2CCCC(C)C2)c2c3c(sc2n1)CCC3 (stereo not drawn),PXC50,"BOTTOM 6.332749468, HILLSLOPE 1.241583482, MAX_EFFECT 50.25125628, TOP 77.91036355",4.17
same,PXC50,MAX_EFFECT 49.87714988,< 4
CCc1nc(-n2nc(C)cc2N)c2c3c(sc2n1)CCCC3,PXC50,MAX_EFFECT 9.836065574,< 4
same,PXC50,MAX_EFFECT 10.69518717,< 4
CCNC(=O)c1ccc2ccc(N(CC)CC)n2c1,PXC50,MAX_EFFECT 16.85185185,< 4
same,PXC50,MAX_EFFECT 25.35211268,< 4
N[C@H](COc1cccc(F)c1Oc1ccc(Cl)cc1)CC1CCCCC1,PXC50,"BOTTOM 8.516712257, HILLSLOPE 1.897669447, MAX_EFFECT 94.20289855, TOP 100.0",4.49
same,PXC50,"BOTTOM 8.547488971, HILLSLOPE 2.365761437, MAX_EFFECT 99.14712154, TOP 101.5267465",4.51
CCOC(=O)N1CCN(c2nc(C)nc3scc(-c4cccs4)c23)CC1,PXC50,MAX_EFFECT 28.24427481,< 4
same,PXC50,MAX_EFFECT 28.46347607,< 4

# From ChEMBL document CHEMBL3988442, “University of Dundee, Small-Polar-MMV Screening Library” (2021)
